Assay [1] in a line: Cell Viability - Jurkat (AID 426;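 active means dose-dependent loss of cell ATP signal giving a full or clear fitted curve, ranked by lower potency value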;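 further: potency means the concentration at half of the fitted maximal effect; cells exposed to compound for 40 hours at 37 °C before ATP read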). As to conditions: qHTS. The method in brief: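 Seed 5000 Jurkat E6-1 cells/well; add compound; incubate 40 hr at 37 °C; add CellTiter-Glo; wait 20 min at room temperature; read luminescence. Fit concentration-response with Hill equation for AC50.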
Background: qHTS replaces the single test concentration by a dilution series.

The nature of assay [2]: Cell Viability - Hek293 (AID 427;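 active means compounds whose dose-response curve shows a full or clear partial loss of cell viability, called from curve shape rather than a numeric limit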;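 further: potency means the concentration at half of the fitted maximal effect; cells exposed to compound for 40 hours at 37 °C before reading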). The following applies: qHTS. The method in brief:
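Luminescent ATP content (CellTiter-Glo, 20 min at room temperature) was measured after a 40 hr, 37 °C compound exposure of HEK293 cells. AC50 values came from Hill-equation fits of qHTS concentration-response data normalized to DMSO and 100 uM tamoxifen.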

Assay [3] in a line: Cell Viability - HepG2 (AID 433; calls by dose curve;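 further: potency means the concentration at half of the fitted maximal effect; cells exposed to compound for 40 hours; potency for ATP loss meaning cytotoxicity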). The following applies: qHTS. The method in brief: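 In this qHTS format, a 40 h, 37 °C compound incubation of HepG2 cells in complete medium precedes a 20 min CellTiter-Glo step at room temperature. Tamoxifen and doxorubicin serve as positive controls; Hill-equation fits yield AC50.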
Assay [4] in a line: Cell Viability - N2a (AID 540). Further: nearly all actives have a fitted effect of over 45% in size. Further: potency means the concentration at half of the fitted maximal effect.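 On activity change, negative = cytotoxicity: plate controls were DMSO alone for no effect and tamoxifen control for full effect.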 As to conditions: N2a mouse neuroblastoma cell viability; activity change, negative = cytotoxicity: at 92.2 µM (top of the series). The method in brief: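 First, 1500 N2a cells per well incubate 5 hr at 37 °C; next, compounds are added and incubated 40 hr at 37 °C; finally CellTiter-Glo is added and luminescence read after 20 min, with AC50 derived by Hill modeling.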

Assay [5] is described as follows: Cell Viability - NIH 3T3 (AID 541).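 Further: cells exposed to compound for 40 hours; nearly all actives have a fitted effect of over 25% in size.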 Further: potency means the concentration at half of the fitted maximal effect.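 On activity change, negative = cytotoxicity: plate controls were DMSO alone for no effect and tamoxifen positive control for full effect.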 The following applies: NIH 3T3 cell viability, qHTS; activity change, negative = cytotoxicity: at 92.2 µM (top of the series). The method in brief: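 AC50 values reflect concentration-dependent loss of intracellular ATP in NIH 3T3 cells after 40 hr treatment in complete culture medium, quantified by luciferase-based luminescence.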

The nature of assay [6]: Confirmation and Secondary Assay for Modulators of Hemoglobin Beta Chain Splicing at IVS2 705 locus (AID 930).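 Further: HeLa cells stably expressing the EGFP-705 splicing reporter; GFP fluorescence per well restored by corrected splicing of the IVS2-705 intron in EGFP; % of control where 0% means no effect.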 The following applies: HeLa EGFP-705 splicing reporter, GFP fluorescence, 48 h; series mostly up to 38.3 µM. The method in brief:
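HeLa EGFP-705 reporter; 500 cells/well, o/n 37C 5% CO2; cpd 2 d; 488 ex/500-520 em laser scan; total peak GFP intensity/well. Ref: 500 nM […] antisense PNA.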

The subject of a further assay is 3D7. Kind of assay: qHTS profiling for inhibitors of Plasmodium falciparum proliferation (AID 504749). Further: nearly all actives have a fitted effect of over 60% in size. Further: potency means the concentration at half of the fitted maximal effect. The following applies: P. falciparum in erythrocytes, SYBR Green DNA, 72 h; series mostly up to 28.7 µM. The method in brief:
(§1)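 Three-day growth assay of blood-stage parasites in erythrocytes (0.3% parasitemia, 2.5% hematocrit) at 37 C, 5% CO2, quantified by SYBR Green DNA staining after overnight detergent lysis.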

A further assay deals with CP194. The description is as above. The following applies: P. falciparum in erythrocytes, SYBR Green DNA, 72 h; series mostly up to 28.7 µM. The method in brief: as §1
For another assay, the system named is CP203. Described as above. As to conditions: P. falciparum in erythrocytes, SYBR Green DNA, 72 h; series mostly up to 28.7 µM. The method in brief:
as §1

The test system of a further assay is CP260. The assay is described as above. The following applies: P. falciparum in erythrocytes, SYBR Green DNA, 72 h; series mostly up to 28.7 µM. The method in brief: as §1
The test system of another assay is CP266. The description is as above. As to conditions: P. falciparum in erythrocytes, SYBR Green DNA, 72 h; series mostly up to 28.7 µM. The method in brief: as §1
The next assay deals with DIV14. The description is as above. As to conditions: P. falciparum in erythrocytes, SYBR Green DNA, 72 h; series mostly up to 28.7 µM. The method in brief: as §1
Another assay concerns Dd2. Described as above. The following applies: P. falciparum in erythrocytes, SYBR Green DNA, 72 h; series mostly up to 28.7 µM. The method in brief:
as §1

A further assay concerns PC26. Described as above. As to conditions: P. falciparum in erythrocytes, SYBR Green DNA, 72 h; series mostly up to 28.7 µM. The method in brief:
as §1

The next assay has as its system TAB165. Described as above. As to conditions: P. falciparum in erythrocytes, SYBR Green DNA, 72 h; series mostly up to 28.7 µM. The method in brief:
as §1

Assay [7] deals with Alpha-galactosidase A (Homo sapiens) (UniProt P06280). Kind of assay: Counterscreen for Glucocerebrosidase Inhibitors: qHTS Assay for Human alpha-Galactosidase at pH 4.5 (AID 992). Further: 0% is about no effect. As to conditions: purified enzyme, fluorogenic substrate; series mostly up to 76.9 µM. The method in brief:
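Quantitative HTS: compounds tested from 0.7 nM up to 77 uM against 2 nM enzyme with 80 uM 4-MU alpha-D-galactopyranoside. The 20 min room-temperature reaction is stopped with 1M NaOH/1M glycine, pH 10.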
A general note: A counterscreen serves to expose hits that act by an unwanted route or on another target.

Assay [8] deals with alpha-glucosidase (Oryza sativa, rice) (UniProt Q653V4). Kind of assay: Counterscreen for Glucocerebrosidase Inhibitors: qHTS Assay for Rice alpha-Glucosidase at pH 5.0 (AID 997).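 Further: 0% = full activity with enzyme and -100% = basal without enzyme.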 As to conditions: rice alpha-glucosidase enzyme activity; series mostly up to 76.9 µM. The method in brief:
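Rice alpha-glucosidase (4 nM final) with 400 uM 4-methylumbelliferyl-alpha-D-glucopyranoside in citrate buffer pH 5.0, 20 min at room temperature, stopped at pH 10; fluorescence 365/440 nm, compounds 0.7 nM–77 uM, AC50 from Hill fits.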

Another assay deals with P93_24. As to the kind of experiment: qHTS profiling for inhibitors of Plasmodium falciparum proliferation (AID 504749). Further: nearly all actives have a fitted effect of over 60% in size. Further: potency means the concentration at half of the fitted maximal effect. The following applies: P. falciparum in erythrocytes, SYBR Green DNA, 72 h; series mostly up to 28.7 µM. The method in brief: as §1
A further assay relates to CP269. Described as above. The following applies: P. falciparum in erythrocytes, SYBR Green DNA, 72 h; series mostly up to 28.7 µM. The method in brief: as §1
In a further assay the test system is FAB9. Described as above. As to conditions: P. falciparum in erythrocytes, SYBR Green DNA, 72 h; series mostly up to 28.7 µM. The method in brief:
as §1

Values without a mark were called inactive. Records with an inconclusive call do not appear. The source made the active and inactive calls. Unless noted, the call rests on the fitted dose curve; in most records, active means well fitted curve in the direction sought with a large enough effect; inconclusive means small, poorly fitted or top-dose-only effect, or another doubt; inactive means no such curve, though single readings can be large; an effect the other way counts as inactive or inconclusive.

Chain of Alpha-galactosidase A (Homo sapiens) (P06280 whole entry, looked up): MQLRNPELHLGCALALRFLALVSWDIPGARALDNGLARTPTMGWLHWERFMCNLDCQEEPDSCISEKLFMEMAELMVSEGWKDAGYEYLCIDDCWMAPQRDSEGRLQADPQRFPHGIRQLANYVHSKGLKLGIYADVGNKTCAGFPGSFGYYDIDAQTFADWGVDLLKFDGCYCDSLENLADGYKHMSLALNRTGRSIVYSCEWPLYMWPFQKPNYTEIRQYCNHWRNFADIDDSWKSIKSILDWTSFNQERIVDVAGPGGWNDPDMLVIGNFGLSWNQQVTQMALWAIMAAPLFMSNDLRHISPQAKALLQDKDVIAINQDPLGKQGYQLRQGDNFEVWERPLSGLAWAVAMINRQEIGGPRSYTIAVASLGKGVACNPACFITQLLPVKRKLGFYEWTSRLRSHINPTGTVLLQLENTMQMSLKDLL

On to `CC(CCC(=O)O)(c1ccc(O)cc1)c1ccc(O)cc1`, for which the Potency in assay [1], in assay [2] and in assay [3] was greater than 92 µM each time. Moreover, the activity change, negative = cytotoxicity is 8.91% in assay [4] and -7.14% in assay [5].
Consider `N=C1C=CC(=C(c2ccc(N)cc2)c2ccc(N)cc2)C=C1`, for which the Potency in assay [1] was 15.1 µM (active); in [2] it was 19.6 µM (active); in assay [3], 18.6 µM (active); in assay [4], 3.98 µM (active); in [5] it was 3.16 µM (active).
For `Cc1cccc(CNc2ncnc3ccc(-c4ccc(C(=O)N(C)C)cc4)cc23)c1`, in assay [6], the result was inactive.
As for `Cc1cccc(CNc2nc(-c3cccnc3)nc3ccccc23)c1`, the result in assay [6] was inactive.
`OC[C@H](S)CS`: the Potency in the assay on 3D7 is 3.16 µM (active); with CP260, 0.891 µM (active); in the assay with DIV14 it was 12 µM (active); in the assay on Dd2 it was 2.24 µM (active). Besides, the Potency result with CP194, with CP203, in the assay on CP266, with PC26 and in the assay on TAB165 was “inactive” in each case.
Consider `CC[C@H]1C(=O)OC[C@H]1Cc1cncn1C`, for which the call in assay [7] was inactive. Moreover, in [8], the Potency entry is “inactive”.
On to `CCc1ccc2c(c1)N(C[C@H](C)CN(C)C)c1ccccc1S2`, for which the Potency entry in the assay with CP266 is “inactive”. For the same molecule, the values for the Potency in the assay on DIV14 and with P93_24 were 8.49 µM (active) and 7.94 µM (active), respectively.
Consider `CC(=O)N1CCN(c2ccc(OC[C@@H]3CO[C@@](Cn4ccnc4)(c4ccc(Cl)cc4Cl)O3)cc2)CC1`, for which the Potency entry in the assay with 3D7, in the assay with CP260, with CP269, with Dd2 and in the assay with FAB9 was “inactive” in each case.
`N=c1ccn2c(n1)O[C@@H]1[C@@H](O)[C@H](CO)O[C@H]12`: the call in assay [6] and in assay [7] was inactive. Also, the Potency result in assay [8] is “inactive”.
As to `Cc1nnc(SCC2=C(C(=O)O)N3C(=O)[C@@H](NC(=O)Cn4cnnn4)[C@@H]3SC2)s1`, the call in assay [7] was inactive. Moreover, the Potency entry in assay [8] is “inactive”.
As to `COc1cc2nc(N(C)CCCNC(=O)[C@@H]3CCCO3)nc(N)c2cc1OC`, the Potency result in the assay with 3D7, in the assay on CP194, with CP203, in the assay on CP260, with CP269 and in the assay on DIV14 was “inactive” each time. The Potency result in the assay with Dd2, in the assay on FAB9, in the assay with P93_24, in the assay on PC26 and in the assay on TAB165 was “inactive” in each case.
For the molecule `C(=C/c1ccccc1)/CN1CCN(C(c2ccccc2)c2ccccc2)CC1`, the Potency result in the assay on CP194, with CP203, with CP266, in the assay with CP269, in the assay with FAB9 and in the assay on P93_24 was “inactive” throughout. Further, the Potency entry in the assay on PC26 and in the assay with TAB165 was “inactive” in each case.

For the origin of these results see PubChem BioAssay (NCATS).
